# PubChem BioAssay (Tox21)
# Results filed as inconclusive are left out. The source made the active and inactive calls. Calls follow the shape of the dose curve; as a rule, active = well fitted cell-killing curve with a large enough effect in the repeat runs; inconclusive = weak or mixed curves, or effect the other way; inactive = flat fitted curve, though single readings scatter.
# Assay: qHTS assay to identify small molecule antagonists of the retinoid acid receptor (RAR) signaling pathway - cell viability counter screen (AID 1159551); also: nearly all actives have a fitted effect of over 35% in size
# Settings: C3RL4 cells viability, ATP luminescence (CellTiter-Glo), 6 h; series mostly up to 92.4 µM; activity change, negative = cytotoxicity: at the top concentration
# Text: U.S. Tox21 Program National Center for Advancing Translational Sciences [NCATS] NIH Chemical Genomics Center [NCGC] U.S. Environmental Protection Agency [EPA] National Institutes of Environmental Health Sciences [NIEHS] National Toxicology Program [NTP] U.S. Food and Drug Administration [FDA] Tox21 Assay Overview: All-trans Retinoic acid (atRA) is the potent natural metabolite of retinol and plays an important role in normal embryonic development and maintenance of cellular phenotype in adult animals. atRA is the activating ligand for the retinoic acid receptors (RARs) which form heterodimers with retinoid X receptors (RXRs) on the retinoic acid response element (RARE). Through activation of the RAR/RXRs nuclear receptors, atRA regulates the transcription of a large number of protein-coding genes and regulatory RNAs. Intracellular levels of atRA are controlled by the retinol signaling pathway (RSP) that regulates the biosynthesis and catabolism of atRA to maintain physiological levels. Chemicals that interfere with the RSP can cause abnormal intracellular levels of atRA and therefore are potential developmental toxicants. To assess compounds for the potential adverse effect on embryonic development through interfering with retinol signaling, a cell-based RARE luciferase reporter gene assay was used. C3RL4 cell line (OARSA/CFSAN/FDA, Laurel, MD) was used to screen Tox21 10K compound library for identifying inhibitors of the RSP. Also cytotoxicity was assessed by determining the viability of cells based on the quantitation of ATP.
# Tox21 Assay Protocol Summary: C3RL4 cells were seeded at 1,000/well in 4 uL of assay medium into white solid 1,536-well tissue culture plates (Greiner Bio-One North America Inc. Monroe, NC) using a Multidrop Combi (Thermo Scientific, Waltham, MA) dispenser. After incubation at 37 C and 5% CO2 for an overnight, 23 nL of compounds dissolved in DMSO, positive control or DMSO only were transferred by a Pintool station (Kalypsys, San Diego, CA). One ul of 1 uM (final concentration) of Retinol was added right after the compound addition by using a Flying Reagent Dispenser (FRD) (Aurora Discovery, San Diego, CA). After 6 hr incubation at 37 C and 5% CO2, 5 uL of CellTiter-Glo reagent (Promega Corporation, Madison, WI) was added to each assay plate using an FRD. Luminescence was quantified on a ViewLux plate reader (PerkinElmer, Waltham, MA) after 30 min incubation at room temperature.
# % is scaled to controls: 0 for no effect and ±100 for the full control effect.
row,SMILES,"activity change, negative = cytotoxicity"
1,CCOc1ccc(N)c([N+](=O)[O-])c1,0.0074% (inactive)
2,C#Cc1cccc(Nc2ncnc3cc(OCCOC)c(OCCOC)cc23)c1,-1.22% [at 42.5 µM] (inactive)
3,COc1ccc2cccc(CCNC(C)=O)c2c1,4.01% [at 42.5 µM] (inactive)
4,O=C(O)C1(C(=O)Nc2ccc(Cl)cc2Cl)CC1,1.79% (inactive)
5,NCC(=O)CCC(=O)O,-3.51% [at 42.5 µM] (inactive)
6,CC(C)(COC(=O)c1ccccc1)COC(=O)c1ccccc1,-1.16% (inactive)
7,CCC(C)(C)CC,-1.04% (inactive)
8,CC(C)(O)c1ccc(CNC(=O)c2cccnc2Oc2ccc(F)cc2)cc1,0.124% (inactive)
9,CC(C)OC(=O)C(C)N(C(=O)c1ccccc1)c1ccc(F)c(Cl)c1 (stereo not given),-3.33% (inactive)
10,O=C(NCC1CN(c2ccc(N3CCOCC3=O)cc2)C(=O)O1)c1ccc(Cl)s1 (stereo not given),-1.23% [at 42.5 µM] (inactive)
11,CN(C)c1ccc(C(c2ccccc2)c2ccc(N(C)C)cc2)cc1,1.8% (inactive)
12,Cc1ncc(CO)c(C=O)c1O,2.47% [at 42.5 µM] (inactive)
13,CCCCC(CC)CN1C(=O)C2C3C=CC(C3)C2C1=O (stereo not given),-0.997% (inactive)
14,COc1cc2nc(Cl)nc(N)c2cc1OC,1.15% [at 42.5 µM] (inactive)
15,COc1cccc(N(C)C(=S)Oc2ccc3c(c2)CCCC3)n1,-1.46% [at 42.5 µM] (inactive)
16,O=C(O)c1nc(Cl)c(Cl)c(Cl)c1Cl,-0.533% (inactive)
17,CCCCCCCCCCCCCCCCOS(=O)(=O)O,-0.593% [at 42.5 µM] (inactive)
18,NS(=O)(=O)c1ccc(N2CCCCS2(=O)=O)cc1,3.81% [at 42.5 µM] (inactive)
19,CN1Cc2cc(C(=O)N3CCC(C4CCNCC4)CC3)ccc2NC(CC(=O)O)C1=O (stereo not given),-2.88% [at 42.5 µM] (inactive)
20,CN(C)CCOC(c1ccccc1)c1ccc(Br)cc1 (stereo not given),1.38% [at 42.5 µM] (inactive)

row,SMILES,"activity change, negative = cytotoxicity"
1,c1ccc(-c2ccccn2)nc1,-0.176% (inactive)
2,Cc1nn(C)c(Oc2ccccc2)c1/C=N/OCc1ccc(C(=O)OC(C)(C)C)cc1,-4.4% (inactive)
3,CC(=O)[O][Al][O]C(C)=O,-0.28% (inactive)
4,C[N+]1(CC2COC(c3ccccc3)(C3CCCCC3)O2)CCCCC1 (stereo not given),-1.48% [at 42.5 µM] (inactive)
5,CC(=O)c1ccc2c(c1)N(CCCN1CCC(CCO)CC1)c1ccccc1S2,-0.803% [at 42.5 µM] (inactive)
6,COC(=O)C1=C(C)NC(COC(N)=O)=C(C(=O)OC(C)C)C1c1cccc(Cl)c1Cl (stereo not given),-0.229% [at 42.5 µM] (inactive)
7,OC(CN1CCC(Cc2ccc(F)cc2)CC1)c1ccc(Cl)cc1 (stereo not given),-8.83% [at 42.5 µM] (inactive)
8,Nc1ccc([N+](=O)[O-])c(C(F)(F)F)c1,-5.48% [at 42.5 µM] (inactive)
9,CC(C)CC(=O)C1C(=O)c2ccccc2C1=O,-0.746% (inactive)
10,CN1CCC(N(Cc2cccs2)c2ccccc2)CC1,-6.17% [at 42.5 µM] (inactive)
11,CNCCCCOc1ccccc1Cc1ccccc1,-0.218% [at 42.5 µM] (inactive)
12,Clc1ccc(Cn2c(CN3CCCC3)nc3ccccc32)cc1,1.76% [at 42.5 µM] (inactive)
13,O=C(O)CNCC(=O)O,-1.04% [at 8.39 µM] (inactive)
14,CCC(Cl)CCC(Cl)C(Cl)CC(Cl)C(Cl)C(Cl)CCl (stereo not given),-1.41% (inactive)
15,Cc1c(N)cccc1[N+](=O)[O-],-0.0871% (inactive)
16,C/C=C/C=C/CO,-0.268% (inactive)
17,CCCCc1nc2cccnc2n1Cc1ccc(-c2ccccc2-c2nnn[nH]2)cc1,3.36% (inactive)
18,c1ccc(CNCCNCc2ccccc2)cc1,-0.608% [at 42.5 µM] (inactive)
19,CCOc1ccc(O)cc1,2.42% (inactive)
20,C=C(C)C(=O)OCC,0.0347% (inactive)
